Values joined by “and” are separate entries in the source; they are usually repeats but may differ in a detail not shown here. Equal values may be shown once. In all, about 5,500 compounds went through this assay and about 2,000 (36%) were called active. Another 18% or so got no clear call; they are omitted. No stated cut-off is given here; in the data, active means normalized growth mostly below about 0.91 (no sharp cut-off); inconclusive means no clear call, values can overlap the other calls; inactive means mostly above about 0.92. The list shows a part of the results.
Assay: chemical genetic growth profiling, strain panel (AID 1159580);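 further: tested at 20 µM; growth read once vehicle control cultures reached saturation at 30 °C; 1 = growth at the plate median or of vehicle wells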
Conditions: growth OD

Measured: normalized growth

O=C1NC(O)=NC1(c1ccccc1)c1ccccc1
inactive: S. cerevisiae deletion strains, locus YJR075W, strain HOC1, stronger effect = lower value 1.01 | S. cerevisiae deletion strains, locus YKL009W, strain mrt4, stronger effect = lower value 1.01 | S. cerevisiae deletion strains, locus YKL068W, stronger effect = lower value 1.02 | S. cerevisiae deletion strains, locus YKL085W, strain MDH1 (second series), stronger effect = lower value 1 | S. cerevisiae deletion strains, locus YKL085W, strain MDH1, stronger effect = lower value 1 | S. cerevisiae deletion strains, locus YKL160W, strain elf1, stronger effect = lower value 1.03 | S. cerevisiae deletion strains, locus YKL190W, strain CNB1, stronger effect = lower value 1.01 | S. cerevisiae deletion strains, locus YKR001C, strain vps1, stronger effect = lower value 1.01 | S. cerevisiae deletion strains, locus YKR026C, strain gcn3, stronger effect = lower value 1.02 | S. cerevisiae deletion strains, locus YKR091W, strain srl3, stronger effect = lower value 1.02 | S. cerevisiae deletion strains, locus YLL001W, strain dnm1, stronger effect = lower value 1.02 | S. cerevisiae deletion strains, locus YLL026W, stronger effect = lower value 1.01 | S. cerevisiae deletion strains, locus YLL041C, strain sdh2, stronger effect = lower value 1.01 | S. cerevisiae deletion strains, locus YLR027C, strain aat2, stronger effect = lower value 1.02 | S. cerevisiae deletion strains, locus YLR039C, strain RIC1, stronger effect = lower value 0.995 | S. cerevisiae deletion strains, locus YLR058C, strain SHM2, stronger effect = lower value 1.01 | S. cerevisiae deletion strains, locus YLR102C, strain apc9, stronger effect = lower value 1.02 | S. cerevisiae deletion strains, locus YLR113W, strain HOG1, stronger effect = lower value 1.01 | S. cerevisiae deletion strains, locus YLR221C, strain rsa3, stronger effect = lower value 1.03 | S. cerevisiae deletion strains, locus YLR258W, strain gsy2, stronger effect = lower value 1.03 | S. cerevisiae deletion strains, locus YLR262C, strain YPT6 (second series), stronger effect = lower value 1.05 | S. cerevisiae deletion strains, locus YLR262C, strain YPT6, stronger effect = lower value 1.03 | S. cerevisiae deletion strains, locus YLR268W, strain sec22, stronger effect = lower value 1.05 | S. cerevisiae deletion strains, locus YLR320W, strain mms22, stronger effect = lower value 1.03 | S. cerevisiae deletion strains, locus YLR330W, strain CHS5, stronger effect = lower value 1.01 | S. cerevisiae deletion strains, locus YLR342W, strain FKS1 (second series), stronger effect = lower value 0.985 | S. cerevisiae deletion strains, locus YLR342W, strain FKS1, stronger effect = lower value 1.02 | S. cerevisiae deletion strains, locus YLR357W, strain rsc2, stronger effect = lower value 1.01 | S. cerevisiae deletion strains, locus YLR370C, strain arc18, stronger effect = lower value 1.01 | S. cerevisiae deletion strains, locus YLR371W, strain rom2, stronger effect = lower value 1.02 | S. cerevisiae deletion strains, locus YLR384C, strain iki3, stronger effect = lower value 1.01 | S. cerevisiae deletion strains, locus YLR418C, strain cdc73, stronger effect = lower value 1 | S. cerevisiae deletion strains, locus YML016C, strain PPZ1, stronger effect = lower value 1.01 | S. cerevisiae deletion strains, locus YML032C, strain rad52, stronger effect = lower value 1.03 | S. cerevisiae deletion strains, locus YML120C, strain ndi1, stronger effect = lower value 1.02 | S. cerevisiae deletion strains, locus YML124C, strain tub3, stronger effect = lower value 1.01 | S. cerevisiae deletion strains, locus YMR058W, strain fet3, stronger effect = lower value 1.01 | S. cerevisiae deletion strains, locus YMR078C, strain ctf18, stronger effect = lower value 1.02 | S. cerevisiae deletion strains, locus YMR125W, strain sto1, stronger effect = lower value 1.02 | S. cerevisiae deletion strains, locus YMR129W, stronger effect = lower value 1.02 | S. cerevisiae deletion strains, locus YMR205C, strain PFK2, stronger effect = lower value 1.04 | S. cerevisiae deletion strains, locus YMR223W, strain ubp8, stronger effect = lower value 0.991 | S. cerevisiae deletion strains, locus YMR231W, strain pep5, stronger effect = lower value 1.02 | S. cerevisiae deletion strains, locus YMR263W, strain SAP30, stronger effect = lower value 1.01 | S. cerevisiae deletion strains, locus YMR307W, strain GAS1, stronger effect = lower value 0.906 | S. cerevisiae deletion strains, locus YNL067W, strain RPL9B, stronger effect = lower value 1.01 | S. cerevisiae deletion strains, locus YNL071W, strain lat1, stronger effect = lower value 1.02 | S. cerevisiae deletion strains, locus YNL128W, strain TEP1, stronger effect = lower value 1.01 | S. cerevisiae deletion strains, locus YNL153C, strain GIM3, stronger effect = lower value 1.01 and 0.985 | S. cerevisiae deletion strains, locus YNL175C, strain NOP13, stronger effect = lower value 0.974 | S. cerevisiae deletion strains, locus YNL183C, strain NPR1, stronger effect = lower value 0.954 | S. cerevisiae deletion strains, locus YNL197C, strain WHI3, stronger effect = lower value 0.983 | S. cerevisiae deletion strains, locus YNL209W, strain ssb2, stronger effect = lower value 1.02 | S. cerevisiae deletion strains, locus YNL224C, strain SQS1, stronger effect = lower value 0.984 | S. cerevisiae deletion strains, locus YNL233W, strain BNI4, stronger effect = lower value 1.01 | S. cerevisiae deletion strains, locus YNL248C, strain rpa49, stronger effect = lower value 1.01 | S. cerevisiae deletion strains, locus YNL250W, strain rad50, stronger effect = lower value 1.02 | S. cerevisiae deletion strains, locus YNL271C, strain bni1, stronger effect = lower value 1.02 | S. cerevisiae deletion strains, locus YNL298W, strain CLA4, stronger effect = lower value 1.01 | S. cerevisiae deletion strains, locus YNL307C, strain MCK1, stronger effect = lower value 1.02 | S. cerevisiae deletion strains, locus YNL322C, strain KRE1 (second series), stronger effect = lower value 1.01 | S. cerevisiae deletion strains, locus YNL322C, strain KRE1, stronger effect = lower value 1.01 and 0.973 | S. cerevisiae deletion strains, locus YNR049C, strain mso1, stronger effect = lower value 1.01 | S. cerevisiae deletion strains, locus YNR052C, strain pop2, stronger effect = lower value 1.01 | S. cerevisiae deletion strains, locus YOL006C, strain TOP1, stronger effect = lower value 1.01 | S. cerevisiae deletion strains, locus YOL012C, strain htz1 1.06 | S. cerevisiae deletion strains, locus YOL147C, strain pex11, stronger effect = lower value 1.01 | S. cerevisiae deletion strains, locus YOR001W, strain rrp6, stronger effect = lower value 1 | S. cerevisiae deletion strains, locus YOR061W, strain CKA2, stronger effect = lower value 1 | S. cerevisiae deletion strains, locus YOR069W, strain VPS5, stronger effect = lower value 1.01 | S. cerevisiae deletion strains, locus YOR070C, strain gyp1, stronger effect = lower value 1.01 | S. cerevisiae deletion strains, locus YOR080W, strain dia2, stronger effect = lower value 1.01 | S. cerevisiae deletion strains, locus YOR083W, strain WHI5 (second series), stronger effect = lower value 0.98 | S. cerevisiae deletion strains, locus YOR083W, strain WHI5, stronger effect = lower value 1.03 | S. cerevisiae deletion strains, locus YOR106W, strain vam3, stronger effect = lower value 1.02 | S. cerevisiae deletion strains, locus YOR136W, strain idh2, stronger effect = lower value 1.01 | S. cerevisiae deletion strains, locus YOR144C, strain elg1, stronger effect = lower value 1.01 | S. cerevisiae deletion strains, locus YOR184W, strain ser1, stronger effect = lower value 1.02 | S. cerevisiae deletion strains, locus YOR231W, strain MKK1, stronger effect = lower value 0.985 | S. cerevisiae deletion strains, locus YOR265W, strain rbl2, stronger effect = lower value 1.01 | S. cerevisiae deletion strains, locus YOR270C, strain vph1, stronger effect = lower value 1.03 | S. cerevisiae deletion strains, locus YOR290C, strain snf2, stronger effect = lower value 1.03 | S. cerevisiae deletion strains, locus YOR316C, strain cot1, stronger effect = lower value 1.02 | S. cerevisiae deletion strains, locus YPL051W, strain arl3, stronger effect = lower value 1 | S. cerevisiae deletion strains, locus YPL055C, strain LGE1, stronger effect = lower value 1.01 and 0.95 | S. cerevisiae deletion strains, locus YPL078C, strain atp4, stronger effect = lower value 1.01 | S. cerevisiae deletion strains, locus YPL106C, strain sse1, stronger effect = lower value 1.03 | S. cerevisiae deletion strains, locus YPL240C, strain hsp82, stronger effect = lower value 1.02 | S. cerevisiae deletion strains, locus YPL241C, strain CIN2, stronger effect = lower value 1 | S. cerevisiae deletion strains, locus YPL256C, strain CLN2, stronger effect = lower value 0.982 | S. cerevisiae deletion strains, locus YPR119W, strain clb2, stronger effect = lower value 1.02 | S. cerevisiae deletion strains, locus YPR141C, strain kar3, stronger effect = lower value 1.01 | S. cerevisiae deletion strains, locus YPR163C, strain tif3, stronger effect = lower value 1.02 | S. cerevisiae deletion strains, locus YPR167C, strain met16, stronger effect = lower value 1.02 | S. cerevisiae deletion strains, strain wtn01, stronger effect = lower value 1.03 | S. cerevisiae strains, strain wild type, stronger effect = lower value 1.01
